In all, about 48,000 compounds went through this assay and about 13,000 (27%) showed an effect of 50% or more. This is one part of the list.
Test system: Wolbachia pipientis
Assay: Anti-Wolbachia Cell-Based Screen
Type: functional
Set-up: scale not given: in the data most compounds retested in dose-response had high values
Conditions: 5 µM

SMILES | Percent Effect [%]
CCC(C(=O)NCc1ccncc1)N(c1ccc(OC)cc1)S(C)(=O)=O (centres undefined) | -7.147
Cc1[nH]ncc1CCCNC(=O)Nc1ccc(F)cc1 | 17.19
Cn1cc(C(=O)Nc2cc(F)ccc2OCC2CCCO2)ccc1=O (centres undefined) | 100.3
O=C(O)C(F)(F)F.O=C(O)C(F)(F)F.O=C1COC2(CCN(Cc3ccncc3)CC2)CN1c1ccccc1 | 106.6
Cc1ccc(Sc2ccc(CN3CCC4(CC3)NCCNC4=O)o2)cc1 | -3.78
CC(=O)Nc1nc(C(=O)Nc2ccc(F)cc2)cs1 | -0.1776
O=C(CCOc1ccc(F)cc1)N1CCCC1Cn1cccn1 (centres undefined) | 126.4
O=C(O)[C@]12CCCN(Cc3ccccn3)[C@@H]1CCN(c1cnccn1)C2 | -12.33
COCCOc1ccc(CNC2CCc3ncnn3C2)cc1OC (centres undefined) | 100.1999
c1ccc(NCc2cn3c(n2)CN(Cc2ccoc2)CC3)nc1 | 6.648
CN(Cc1ccnc2ccccc12)C1CCS(=O)(=O)C1.O=C(O)CC(O)(CC(=O)O)C(=O)O (centres undefined) | 102.4
COCCSc1ccc(-n2ccnc2)nn1 | 19.88
O=C(CCNc1ncccn1)NCCc1ccc(Cl)s1 | 4.707
CC(C)(C)NC(=O)COc1ccc(Oc2ccccn2)cc1 | -9.446
CN1CC[C@]2(CN(Cc3nccs3)C[C@H]2c2ccccc2)C1=O.O=C(O)C(F)(F)F | -12.3
O=C(NC1CCCC1)c1n[nH]c2c1CNCC2 | -11.08
Cc1cc(C)c2nc(CNC3CCCNC3=O)cc(O)c2c1 (centres undefined) | -9.599
N#Cc1cc(NC(=O)c2ccncc2)ccc1N1CCC(O)CC1 | -6.115
Cc1cc(C(=O)N2CCN(Cn3cc(Cl)cn3)CC2)c(C)o1 | 0.3754
CCOC(=O)NC(C(=O)NCc1ccc(N2CCCCC2)nc1)C(C)C (centres undefined) | 2.776
CCc1cnc(NCC(C)Oc2cccnc2)nc1 (centres undefined) | 7.623
O=C(NCCc1[nH]nc2c1CCCC2)C1CCCN(Cc2ccco2)C1 (centres undefined) | 3.369

SMILES | Percent Effect [%]
CCS(=O)(=O)N1CCC(OC)c2ccccc2N(CC(=O)NC)C(=O)C1 (centres undefined) | 115.1
CNc1ncc(CN(C)c2nccc(CCC(F)(F)F)n2)cn1 | -7.876
CCn1nc(C(C)C)cc1C(=O)NCc1nc2ccc(OC)cc2[nH]1 | 5.154
O=C(NC[C@H]1OC[C@@H]2CN(Cc3ccco3)CC[C@@H]21)c1cccnc1.O=C(O)C(F)(F)F.O=C(O)C(F)(F)F | 98.92
CCn1cnnc1CNC(=O)N1CCCN(C(C)=O)CC1 | -5.792
CN(CC(=O)N(C)C1CCN(CC2CCOC2)CC1)c1ccccc1 (centres undefined) | -6.754
CS(=O)(=O)Cc1ccccc1NCc1cc(Cl)ccc1Cl | 3.453
Cc1cc(N(C)C)nc(N2CCn3c(nnc3C3CC3)C2)n1 | -9.903
Cc1ccc(CN2CCc3onc(C(=O)NC(C)C)c3C2)o1.O=C(O)C(F)(F)F | 106.2
COc1cccc(CNCC2CN(C)CCO2)c1 (centres undefined) | 98.93
COc1ccc(N2CCN(C(=O)CCn3nccc3C)C(C)C2)cc1 (centres undefined) | -2.814
CN1CCCN(C(=O)c2cc(CN(C)CCc3ccccc3)on2)CC1 | -31.64
COc1c(CNCc2ccc(Cn3cccn3)cc2)c(C)nn1C | -21.67
CCOCCn1nc(C)cc1C(=O)N1CC(C)(C)[C@@](C)(O)C1 | -27.83
O=C(C1CCCOC1)N1CCCCc2ccccc21 (centres undefined) | -3.66
COc1cc(N2CCC3(CCCN(C(=O)c4cccnc4)C3)C2)ncn1.O=C(O)C(F)(F)F (centres undefined) | -28.04
CC(C)Cc1cc(C(=O)NC(C)C)[nH]n1 | 116
Cc1nc(N2CCCC(C)C2)nc2cc(S(C)(=O)=O)ccc12 (centres undefined) | -6.696
COC(=O)N1CCCN(Cn2nc(C)c(Br)c2C)CC1 | 92.29
O=C1CC[C@H]2[C@H](CCN2C(=O)C2CCCO2)N1CCN1CCCC1 (some centres undefined) | 13.58
CN(C(=O)NCc1ccncc1)C1CCN(c2ccccc2)C1=O (centres undefined) | -1.353
Cc1nonc1CN1CC[C@@](O)(C2CCOCC2)[C@H](C)C1 | -5.747

SMILES | Percent Effect [%]
Cc1nnc(NC(=O)NC2CCOc3ccccc32)s1 (centres undefined) | 11.11
Cc1ccc2nc(C(=O)N3C[C@@H](C(=O)O)[C@H](c4ccccc4)C3)cn2c1 | 107.2
O=C(O)C(F)(F)F.O=C([C@@H]1COC[C@H]2CN(C3CCOCC3)C[C@H]21)N1CCCCO1 | -37.74
CCN(Cc1noc(C)n1)C(=O)CCn1c(C)cc2ccccc21 | -6.675
CCCC1(CO)CCCN(C(=O)CNC(N)=O)C1 (centres undefined) | 100.2
CN(C)Cc1ccnc(C2CN(Cc3c(F)cccc3F)CCO2)n1 (centres undefined) | 127
CN1CC2(CCCN(c3cc(N4CCCCC4)ncn3)C2)OC1=O (centres undefined) | -3.477
O=C1O[C@@H]2CN(c3ccccn3)C[C@@H]2N1CCCc1ccc(F)cc1 | 2.286
O=C1CCN(C(=O)C2(c3ccc(Br)cc3)CC2)CCN1 | 3.303
COc1ccc(NC(=O)N2CCC(c3noc(C)n3)CC2)cc1C | -0.09079
Cn1ncc2c(=O)[nH]c(N3CCCC3c3cccs3)nc21 (centres undefined) | 2.416
CCCc1cncnc1N1CCC(NCc2ccncc2)CC1 | 5.564
CN(C)S(=O)(=O)NCc1nc(-c2cccc(F)c2)c(-c2ccccn2)[nH]1 | -1.399
CCC(O)CN(Cc1ccccc1)S(=O)(=O)c1cnc(C)s1 (centres undefined) | -9.422
CCCN1Cc2ccccc2NC(=O)C12CCNC2 (centres undefined) | 105.5
CN1CCN(Cc2cn3c(n2)CN(Cc2cccc(F)c2)CC3)CC1.O=C(O)C(F)(F)F.O=C(O)C(F)(F)F.O=C(O)C(F)(F)F | 118.6
COC(=O)CN(Cc1ccccc1C)C(=O)COCC1CC1 | 5.451
CCSC(C)C(=O)N1CCC(c2nn(C)c(=O)n2-c2ccccc2)CC1 (centres undefined) | -5.623
CSc1nccc(N2CCC(NCCN3CCOCC3)CC2)n1 | -2.784
Cc1cc(C)n(CC(=O)NC(Cc2ccsc2)c2ccccn2)c(=O)n1.Cl (centres undefined) | -15.12
O=C(NC(C(=O)Nc1cc[nH]n1)c1ccccc1)C1CCC1 (centres undefined) | -26.62
Cc1ccc(C(=O)NCCS(=O)(=O)Cc2ccccc2)c(C)c1 | 5.407

SMILES | Percent Effect [%]
O=C(NCCOc1ncc(Cl)cc1Cl)c1ccoc1 | 25.9
Cn1ccc(C(=O)NCc2ccc(N3CCCC3)nc2)cc1=O | -7.824
C[C@]1(O)CN(CCO)CC[C@@H]1Oc1cccc(F)c1 | 120.3
O=C(Cn1cc(-c2ccccc2)ncc1=O)Nc1ccncc1 | 8.409
Cc1c(Cl)cccc1NC(=O)Cn1cc(C(=O)O)ccc1=O | 1.545
CCN1C(=O)CCC12CCN(S(=O)(=O)c1ccc(C#N)cc1)CC2 | 5.403
CCN1CCN(C2CCN(C(C(N)=O)c3ccc(F)cc3)CC2)C1=O (centres undefined) | -3.81
CCN(CC1CCCO1)C(=O)Nc1cc(C)ccc1S(C)(=O)=O (centres undefined) | 111.7
CN1CCOC(CNC(=O)CCCOCCc2ccccc2)C1 (centres undefined) | -8.698
CCc1ccc(O)c(C(=O)N2CCN(CC(=O)N(C)C)CC2)c1 | 4.973
CC(C)COC(C)C(=O)NCc1ccccc1Cn1ccnc1 (centres undefined) | -1.115
N#Cc1ccc(N2CCCC2Cn2cncn2)nc1 (centres undefined) | 6.543
CN(C)C(=O)CN1CCC2(CC1)CC(=O)c1ccc3ccccc3c1O2 | 109.8
CCOc1ccccc1NC(C)C(=O)N(C)Cc1cccc(F)c1 (centres undefined) | 13.58
Cc1cc(C)n(C2CCCN(C(=O)CN(C)c3cnccn3)C2)n1 (centres undefined) | -4.644
Fc1cccc(Nc2nc(N3CCCC3)nc3c2CNCC3)c1 | 142.6
O=C(Nc1ccc(Cl)cn1)C1CCCN(CCc2ccncc2)C1 (centres undefined) | -1.04
CN1CCC(C2CCN(Cc3cccc(-n4cccn4)c3)CC2)C1 (centres undefined) | -5.048
CCc1cccc2cc(CN)c(=O)[nH]c12 | 94.88
O=C(c1ccsc1)N1CCc2c(COCc3ccncc3)cncc2C1 | 6.158
Cc1cnc(N2CCn3c(CN4CCOCC4)nnc3C2)nc1.O=C(O)C(F)(F)F | -6.202
O=C(c1ccc2[nH]nnc2c1)N1CCC(Nc2cccnn2)CC1 | 101.2

SMILES | Percent Effect [%]
CS(=O)(=O)CCC(=O)NC(Cc1ccccc1)C1CC1 (centres undefined) | 2.067
CCn1cnnc1CNC(=O)N1CCN(c2cccc(C)c2)CC1 | 81.4
COc1ccc(C)cc1NC(=O)Nc1cnc(N2CCCC2)nc1 | 135.2
COc1cccc(C(C(=O)O)N2CCCN(c3ccnc(C)c3)CC2)c1 (centres undefined) | 11.66
CC(=O)N1CC[C@@]2(O)CCCC[C@H]2[C@@H]1c1ccccc1 | 132.1
CN(C)C1CCN(C(=O)NCc2ccc(Cn3cncn3)cc2)CC1 | -7.697
CCCN1CCC(CC(=O)NCc2cc(O)ncn2)CC1 | -6.133
Cc1cnccc1N1CCCN(Cc2ccc(-c3cc[nH]n3)o2)CC1 | 39.38
COC1CCN(c2cc(C(C)C)nc3ccnn23)C1 (centres undefined) | -6.556
CCc1nc(C2CCCN(C(=O)c3ccc4[nH]nnc4c3)C2)no1 (centres undefined) | 1.903
CNc1oc(-c2cc(S(=O)(=O)N3CCCCCC3)c(C)o2)nc1C#N | 9.909
Cc1cc(C)n(CCCN(C)C(=O)C2COc3ccccc3C2)n1 (centres undefined) | -47.38
CCC1COCCN1C(=O)CNC(=O)c1ccoc1C (centres undefined) | -13.26
N#Cc1ccsc1N1CCC(Sc2ncc[nH]2)C1=O (centres undefined) | 95.53
OCC(O)CSCc1nnc(-c2cccc(F)c2)o1 (centres undefined) | 6.518
O=C(NCCn1ccnc1)c1cc(Br)c[nH]1 | -7.332
O=C(CN1CCCC(c2ccn[nH]2)C1)Nc1nc2c(s1)CCCC2 (centres undefined) | 3.48
Cc1nc(CN2CCO[C@H]3CN(C(=O)c4cscn4)C[C@H]32)cs1 | -19.39
O=C(c1cn2cc(Cl)ccc2n1)N1CCC(CCn2cccn2)CC1 | 2.946
CC(C)(C)c1n[nH]c(C2CN(C(=O)CCc3cscn3)CCO2)n1 (centres undefined) | -3.136
CN(C)CCOc1ccc(CNC(=O)c2cccc(Cl)c2Cl)cc1 | 13.68

From ChEMBL document CHEMBL3988442, “University of Dundee, Small-Polar-MMV Screening Library” (2021)
